A short description of experiment [1]: compounds binding Alexa647 anti-His antibody – biochemical, small-molecule microarray, 635 nm fluorescence, artefact control for SMM control protein annotation, primary screen (AID 1128).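 Further: score merges feature fluorescence with signal-to-noise for each printed compound spot.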 Conditions: higher = more signal.
Experiment [2] concerns Human papillomavirus type 1a E7 protein (residues 1-88). The experiment in a line: HPV1a E7 small-molecule binders, primary screen, biochemical, small-molecule microarray, residues 1-88, 635 nm (AID 1129). Particulars: small-molecule microarray binding, fluorescence 635 nm; higher = more signal.
Experiment [3] addresses Focal adhesion kinase 1 (Homo sapiens) (UniProt Q05397). The experiment in a line: PTK2 protein binding on printed compound slides – biochemical, small-molecule microarray, 635/667 nm fluorescence, BSA, DTT, primary screen (AID 1130).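 Further: composite of spot emission at 667 nm and signal to noise over triplicate slides.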 Conditions: 635 nm fluorescence, higher = more signal.
In experiment [4] the test system is Fibrinogen (Alexa647-labelled). The experiment is described as follows: Alexa647-fibrinogen binding to printed small molecules – biochemical, small-molecule microarray, 635/667 nm fluorescence, artefact control for SMM control-protein annotation, profiling panel (AID 1131).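 Further: z-score merges 667 nm fluorescence with per-spot signal-to-noise over triplicate slides.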 Particulars: fibrinogen-A647 binding fluorescence, higher = more signal.
Experiment [5] addresses Follistatin (Homo sapiens) (UniProt P19883). The experiment is described as follows: FST protein binding to printed compounds – biochemical, small-molecule microarray, 635/667 nm fluorescence, primary screen (AID 1132). Particulars: 635 nm fluorescence, higher = more signal.
Experiment [6] has as its target Fibroblast growth factor 2 (Homo sapiens) (UniProt P09038). The experiment in a line: basic fibroblast growth factor binding to printed compounds – biochemical, small-molecule microarray, 635/667 nm fluorescence, primary screen (AID 1133). Particulars: FGF2, fluorescence 635/667, higher = more signal.
Experiment [7] in a line: JC-1 mitochondrial potential readout, lung cancer cells – cell-based, A549, JC-1 fluorescence, basal, 24 h, 100 nL, profiling panel (AID 1138).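 Further: A549 lung adenocarcinoma cells under basal conditions with no added stimulus; test concentration not given here.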 Particulars: higher = more signal.
The test system of a further experiment is Lefty1. The experiment in a line: Lefty1 protein binding to printed compounds – biochemical, small-molecule microarray, 635/667 nm fluorescence, primary screen (AID 1139). Particulars: fluorescence 635/667, higher = more signal.
The subject of experiment [8] is wheat germ agglutinin (Triticum aestivum), Alexa647-labelled. The experiment is described as follows: Alexa647-WGA lectin binding to printed small molecules – biochemical, small-molecule microarray, 635/667 nm fluorescence, artefact control for SMM control-protein annotation, profiling panel (AID 1140).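 Further: score merges 667 nm feature emission with signal to noise over triplicate slides.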 Particulars: WGA-A647 binding, 635 nm fluorescence, higher = more signal.

For experiment [9], the target named is Luciferin 4-monooxygenase (Photinus pyralis) (UniProt P08659). The experiment in a line: inhibition of purified Photinus pyralis luciferase – biochemical, luminescence, purified enzyme, 2006 set, primary screen (AID 1141).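 Further: cell-free assay with purified firefly luciferase at 100 ng per well in PBS; test concentration not given here.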 Conditions: purified firefly luciferase, SteadyGlo luminescence, 30 min; higher = more signal, called active from +8 up or from −8 down.
For experiment [10], the system named is Wnt5a (protein binding on small-molecule microarray). The experiment in a line: small molecules binding Wnt5a protein – biophysical, small-molecule microarray, 635/667 nm fluorescence, primary screen (AID 1142).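 Further: fluorescence read at 667 nm with signal to noise per printed feature.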 Conditions: 635 nm fluorescence, higher = more signal.
A short description of experiment [11]: ATP-based viability of Huh7 replicon cells – cell-based, CellTiter-Glo luminescence, basal, 48 h, cytotoxicity control for HCV replication inhibitor project, primary screen (AID 1143).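 Further: Huh7 hepatoma cells carrying a hepatitis C replication reporter with no stimulus; test concentration not given here.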 Particulars: higher = more signal, called active from +8 up or from −8 down. Background: Replicon systems follow genome replication, usually without infectious particles.
A short description of experiment [12]: Pseudomonas biofilm growth suppression – PAO1 strain, BacTiter-Glo luminescence, LB-PBS, primary screen (AID 1144). Conditions: P. aeruginosa PAO1 biofilm, 12 h, higher = more signal.
The nature of experiment [13]: basal CRE-LacZ reporter activity in PC12 – cell-based, unstimulated, primary screen (AID 1145). Particulars: no forskolin, luminescence, 4.5 h, higher = more signal, called active from +8 up or from −8 down.
The nature of experiment [14]: forskolin-driven CRE-LacZ activity in PC12 – cell-based, CRE-LacZ reporter, forskolin-stimulated, primary screen (AID 1146).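 Further: PC12 cells with 6xCRE LacZ reporter stimulated by forskolin 10 µM; beta-galactosidase reporter signal reflecting CREB driven transcription.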 Conditions: luminescence, 4.5 h, higher = more signal, called active from +8 up or from −8 down.
The target of experiment [15] is Streptavidin (Streptomyces avidinii) (UniProt P22629). The experiment is described as follows: compounds binding control protein streptavidin – biophysical, small-molecule microarray, 635/667 nm fluorescence, artefact control for SMM compound annotation, primary screen (AID 1147).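 Further: signal reflects streptavidin binding to arrayed compounds as a control protein.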 Conditions: higher = more signal.
A short description of experiment [16]: probe aInhba binding on compound microarray – biochemical, small-molecule microarray, 635/667 nm fluorescence, primary screen (AID 1148).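 Further: score merges 667nm spot fluorescence with signal-to-noise for antibody binding to printed compounds.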 Conditions: higher = more signal.
The target in experiment [17] is Torsin-1A (Homo sapiens) (UniProt O14656). The experiment is described as follows: TOR1A wild-type binding on microarray – cell lysate, small-molecule microarray, lysate, 635/667 nm, primary screen (AID 1149). Conditions: COS7 hTOR1A-WT lysate, 635 nm fluorescence, higher = more signal.
Experiment [18] has the same target. The experiment in a line: torsin A mutant lysate binding on microarrays – cell lysate, small-molecule microarray, COS7 lysate, 635/667 nm fluorescence, primary screen (AID 1150).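 Further: score pools 667 nm emission and signal to noise measuring lysate protein binding.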 Particulars: COS7 hTOR1A mutant lysate, 635 nm fluorescence, higher = more signal.
For experiment [19], the system named is Sonic hedgehog protein (Shh). The experiment is described as follows: Sonic hedgehog microarray binding compounds – biochemical, small-molecule microarray, 635/667 nm fluorescence, primary screen (AID 1151).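 Further: Shh protein binding to compounds spotted on small-molecule microarray slides; score combines spot fluorescence intensity with signal-to-noise across triplicate slides.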 Conditions: 635 nm fluorescence, higher = more signal.

The source made the active and inactive calls. Unless noted, how the calls were made is not given here.

Sequence of Focal adhesion kinase 1 (Homo sapiens) (Q05397 whole entry, looked up): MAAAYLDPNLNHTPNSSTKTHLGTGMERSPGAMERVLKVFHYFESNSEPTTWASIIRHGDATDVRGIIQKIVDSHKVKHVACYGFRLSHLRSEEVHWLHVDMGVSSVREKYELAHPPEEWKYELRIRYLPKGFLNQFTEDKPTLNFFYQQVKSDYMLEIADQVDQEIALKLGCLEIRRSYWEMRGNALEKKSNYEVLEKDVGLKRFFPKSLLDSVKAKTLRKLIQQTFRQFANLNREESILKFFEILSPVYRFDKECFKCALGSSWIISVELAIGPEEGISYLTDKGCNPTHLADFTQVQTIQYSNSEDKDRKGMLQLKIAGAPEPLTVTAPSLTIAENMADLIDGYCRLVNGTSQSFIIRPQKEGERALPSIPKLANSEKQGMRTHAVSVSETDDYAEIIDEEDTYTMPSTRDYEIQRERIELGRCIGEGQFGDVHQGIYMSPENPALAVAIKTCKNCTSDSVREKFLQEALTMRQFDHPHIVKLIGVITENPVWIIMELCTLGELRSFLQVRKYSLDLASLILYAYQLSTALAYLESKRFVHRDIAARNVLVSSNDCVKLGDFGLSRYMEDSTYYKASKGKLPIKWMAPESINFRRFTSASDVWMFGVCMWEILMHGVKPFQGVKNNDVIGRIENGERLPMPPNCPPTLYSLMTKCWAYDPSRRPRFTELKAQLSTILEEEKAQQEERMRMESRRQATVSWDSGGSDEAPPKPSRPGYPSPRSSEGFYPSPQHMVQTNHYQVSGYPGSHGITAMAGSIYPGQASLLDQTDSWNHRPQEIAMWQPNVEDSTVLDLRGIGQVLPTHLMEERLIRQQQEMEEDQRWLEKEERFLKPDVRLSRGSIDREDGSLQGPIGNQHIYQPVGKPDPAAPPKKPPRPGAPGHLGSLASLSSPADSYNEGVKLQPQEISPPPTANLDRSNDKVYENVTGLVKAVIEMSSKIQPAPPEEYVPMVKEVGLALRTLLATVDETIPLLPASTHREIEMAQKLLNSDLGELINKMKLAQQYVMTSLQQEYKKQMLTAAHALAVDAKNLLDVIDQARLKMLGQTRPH
Sequence of Streptavidin (Streptomyces avidinii) (P22629 whole entry, looked up): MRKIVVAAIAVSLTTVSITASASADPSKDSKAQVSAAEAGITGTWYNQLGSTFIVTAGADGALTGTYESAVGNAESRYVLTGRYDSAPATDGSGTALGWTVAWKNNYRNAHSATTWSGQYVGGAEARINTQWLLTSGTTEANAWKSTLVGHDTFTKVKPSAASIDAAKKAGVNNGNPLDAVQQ
Sequence of Luciferin 4-monooxygenase (Photinus pyralis) (P08659 whole entry, looked up): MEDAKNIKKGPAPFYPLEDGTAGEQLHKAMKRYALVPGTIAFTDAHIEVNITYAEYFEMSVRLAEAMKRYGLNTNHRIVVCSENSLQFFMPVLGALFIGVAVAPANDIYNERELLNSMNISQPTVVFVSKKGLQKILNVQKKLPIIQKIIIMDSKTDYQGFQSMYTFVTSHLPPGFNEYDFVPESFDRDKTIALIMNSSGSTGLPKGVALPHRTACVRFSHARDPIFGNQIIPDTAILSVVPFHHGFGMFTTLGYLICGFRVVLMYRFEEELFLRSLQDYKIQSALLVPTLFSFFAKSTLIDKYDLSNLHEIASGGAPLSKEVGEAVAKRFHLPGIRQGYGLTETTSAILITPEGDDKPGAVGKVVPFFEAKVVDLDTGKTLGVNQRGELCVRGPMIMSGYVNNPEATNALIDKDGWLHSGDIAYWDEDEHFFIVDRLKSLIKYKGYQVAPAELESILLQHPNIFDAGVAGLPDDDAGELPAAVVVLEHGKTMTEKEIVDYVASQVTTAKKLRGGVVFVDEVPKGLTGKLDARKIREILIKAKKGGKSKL
Sequence of Follistatin (Homo sapiens) (P19883 whole entry, looked up): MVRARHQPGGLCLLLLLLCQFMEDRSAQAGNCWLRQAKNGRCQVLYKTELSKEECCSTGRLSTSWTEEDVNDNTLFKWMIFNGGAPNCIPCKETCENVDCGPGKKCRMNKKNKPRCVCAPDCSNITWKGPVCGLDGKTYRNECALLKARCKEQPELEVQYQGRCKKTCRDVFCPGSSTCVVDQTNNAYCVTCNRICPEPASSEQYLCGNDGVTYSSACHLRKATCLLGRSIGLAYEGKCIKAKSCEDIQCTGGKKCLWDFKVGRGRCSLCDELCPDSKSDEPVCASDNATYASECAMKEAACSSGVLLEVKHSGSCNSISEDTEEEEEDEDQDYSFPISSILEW
Sequence of Torsin-1A (Homo sapiens) (O14656 whole entry, looked up): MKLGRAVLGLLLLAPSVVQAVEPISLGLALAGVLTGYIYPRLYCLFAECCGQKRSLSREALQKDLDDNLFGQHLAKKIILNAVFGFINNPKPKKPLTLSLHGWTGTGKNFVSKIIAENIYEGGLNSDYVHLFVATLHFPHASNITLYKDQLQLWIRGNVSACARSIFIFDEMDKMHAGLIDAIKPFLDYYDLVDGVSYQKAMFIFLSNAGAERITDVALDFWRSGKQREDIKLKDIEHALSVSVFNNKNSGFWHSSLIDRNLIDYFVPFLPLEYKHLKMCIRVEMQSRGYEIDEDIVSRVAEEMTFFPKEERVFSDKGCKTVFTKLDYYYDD
Sequence of Fibroblast growth factor 2 (Homo sapiens) (P09038 whole entry, looked up): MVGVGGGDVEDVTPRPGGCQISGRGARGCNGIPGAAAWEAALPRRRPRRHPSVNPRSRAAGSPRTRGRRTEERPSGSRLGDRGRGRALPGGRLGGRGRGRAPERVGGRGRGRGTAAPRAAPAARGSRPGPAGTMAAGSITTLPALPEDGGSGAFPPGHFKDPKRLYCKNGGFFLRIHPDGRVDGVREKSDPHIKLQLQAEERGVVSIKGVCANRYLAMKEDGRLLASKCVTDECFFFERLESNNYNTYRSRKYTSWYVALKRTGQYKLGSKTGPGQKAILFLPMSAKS

Turning to `C=CCNC(=O)[C@H]1[C@@H]2C(=O)O[C@@H](c3ccccc3)[C@@H](c3ccccc3)N2[C@@H](c2ccc(O)cc2)[C@]12C(=O)N(C(=O)OCCOC)c1ccc(C#CCNC(N)=O)cc12`, the composite z-score in experiment [1] turned out to be 1.05; in [2], 0.898; in experiment [3], 0.0197; in experiment [4] it was 0.0703; in [5] it was 1.44; in experiment [6], 1.58. Moreover, the composite z-score in the experiment on Lefty1 is 0.713; in [8], 1.03; in experiment [10], 0.415; in experiment [15], -0.231; in experiment [16] it was 0.223; in the experiment with Torsin-1A (Homo sapiens) [17] it was 0.181. Besides, the values for the composite z-score (with Torsin-1A (Homo sapiens) [18]; in experiment [19]) were -0.0483 and 1.55, respectively. Further, the z-score is -0.531 in [7]; -0.0822 (inactive) in [9]; 0.621 (inactive) in experiment [11]; 0.283 (inactive) in experiment [12]; 0.0736 (inactive) in experiment [13]; -0.036 (inactive) in experiment [14].

Consider `CN1C(=O)[C@]2(Cc3ccccc3)N=C(c3ccc(OCCCO)cc3)O[C@@H]2c2ccccc21`, for which the composite z-score was determined as 0.0581 in [1]; 1.2 in experiment [2]; 1.07 in experiment [3]; 0.775 in [4]; 1.3 in experiment [5]; 1.8 in experiment [6]. The composite z-score in the experiment with Lefty1 came to 0.201; in experiment [8], 0.831; in experiment [10], 0.928; in [15], 0.0004; in experiment [16] it was 0.112; with Torsin-1A (Homo sapiens) [17], 0.428. For the same compound, the composite z-score in the experiment with Torsin-1A (Homo sapiens) [18] worked out at 0.628; in experiment [19], 1.15. Moreover, the z-score in [7] is -0.00476; in [9], -4.06 (inactive); in experiment [11], -4.61 (inactive); in experiment [12], -1 (inactive); in experiment [13] it was 0.456 (inactive); in experiment [14], -1.12 (inactive).

For `COc1cc2c(cc1OC)CN(C(=O)[C@H]1[C@@H]3C(=O)O[C@@H](c4ccccc4)[C@@H](c4ccccc4)N3[C@@H](c3ccc(O)cc3)[C@]13C(=O)Nc1ccc(C#CC4=CCCCC4)cc13)CC2`, the composite z-score is 2.11 in [1]; 1.19 in experiment [2]; -0.0164 in experiment [3]; 0.666 in experiment [4]; 1.22 in experiment [5]; 0.86 in [6]. Further, the composite z-score with Lefty1 came out at 1.2; in experiment [8] it was 1.12; in experiment [10] it was 0.657; in experiment [15], 1.45; in experiment [16], 0.288; with Torsin-1A (Homo sapiens) [17], 0.302. Besides, the composite z-score with Torsin-1A (Homo sapiens) [18] amounted to 0.454; in [19], 1.07. The z-score in experiment [7] was 0.0961; in experiment [9], -1.1 (inactive); in [11], -2.62 (inactive); in [12], -0.693 (inactive); in experiment [13], -0.375 (inactive); in experiment [14], -0.267 (inactive).

For `COc1ccc(CCN2C(=O)[C@@]3(Cc4ccccc42)c2ccccc2C(=O)N(Cc2ccccc2C(F)(F)F)[C@H]3c2ccc(CO)cc2)cc1`, the composite z-score in experiment [1] was 0.752; in [2] it was -0.175; in experiment [3] it was -0.324; in [4], 0.732; in experiment [5], 1.12; in experiment [6], 0.83. The composite z-score with Lefty1 was 0.541; in experiment [8], 0.461; in experiment [10] it was 0.268; in experiment [15], -0.228; in experiment [16], -0.208; with Torsin-1A (Homo sapiens) [17], 0.208. In addition, the values for the composite z-score (with Torsin-1A (Homo sapiens) [18]; in experiment [19]) were 0.087 and 1.9, respectively. Moreover, the z-score in [7] was -0.963; in [9], 0.642 (inactive); in [11], -4.12 (inactive); in experiment [12], -1.41 (inactive); in experiment [13], -0.554 (inactive); in experiment [14], -0.361 (inactive).

On to `COCCOC(=O)N1C(=O)[C@@]2(c3cc(C#CC4=CCCCC4)ccc31)[C@H](C(=O)Nc1nc3ccccc3s1)[C@H]1C(=O)O[C@H](c3ccccc3)[C@H](c3ccccc3)N1[C@@H]2c1ccc(OCCO)cc1`, for which the composite z-score in experiment [1] came to 0.424; in [2], 1.07; in experiment [3], 0.147; in experiment [4], 0.192; in experiment [5], 1.18; in experiment [6] it was 0.898. Besides, the composite z-score was 0.726 in the experiment on Lefty1; 0.253 in experiment [8]; 0.575 in [10]; 0.986 in experiment [15]; -0.0221 in experiment [16]; 0.256 in the experiment with Torsin-1A (Homo sapiens) [17]. Further, the composite z-score was 0.254 with Torsin-1A (Homo sapiens) [18] and 1.5 in [19]. Besides, the z-score in experiment [7] is -1.99; in [9] it was -5.3 (inactive); in [11], -1.49 (inactive); in experiment [12], -1.07 (inactive); in experiment [13], -0.258 (inactive); in experiment [14] it was -0.47 (inactive).
